D2 ag-1: D2 dopamine receptor (human) agonism | 0.53% of 340,000 active | activation, % at 2 µM | HEK293 T-REx D2 cells, calcium flux agonist mode | AID 485358 | P14416;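 active = activation over 3 SD above normal in the single-dose calcium agonist read, cut at about 30% in these data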; also: 0% is about no effect
Target sequence (P14416 whole entry, looked up): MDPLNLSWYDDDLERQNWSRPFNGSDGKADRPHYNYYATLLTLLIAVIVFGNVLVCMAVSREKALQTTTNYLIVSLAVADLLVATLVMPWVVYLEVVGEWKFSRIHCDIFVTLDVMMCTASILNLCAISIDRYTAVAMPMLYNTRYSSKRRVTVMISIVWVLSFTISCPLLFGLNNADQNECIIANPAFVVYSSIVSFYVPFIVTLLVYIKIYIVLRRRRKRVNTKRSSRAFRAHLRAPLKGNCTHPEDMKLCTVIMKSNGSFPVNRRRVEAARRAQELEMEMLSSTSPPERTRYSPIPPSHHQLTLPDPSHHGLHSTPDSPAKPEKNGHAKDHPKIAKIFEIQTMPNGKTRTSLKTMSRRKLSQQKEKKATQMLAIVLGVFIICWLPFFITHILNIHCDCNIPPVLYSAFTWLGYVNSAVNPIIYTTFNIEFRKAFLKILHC
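Agonism is scored from calcium flux in a force-coupled, inducible HEK293 cell line expressing D2, read kinetically for 180 s after compound addition against dopamine controls.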
D2 PAM-1: positive allosteric modulators of human D2 dopamine receptor; AID 485347; 0.34% of 340,000 active; P14416; potentiation, % at 10 µM; HEK293 T-REx D2, calcium flux, EC20 dopamine potentiation;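 active = potentiation over 3 SD above the plate norm, cut at about 30% in these data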; also: 0% is about no effect
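Potentiation of an EC20 dopamine calcium response measured kinetically over 180 s, after a preceding 180 s compound-only read flagging agonists. Cells: inducible Hek293 Trex D2 line, 4000/well, cultured overnight at 30 C before dye loading.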
D2 ag-2: human D2 receptor agonism in beta-arrestin assay; P14416; DiscoveRx PathHunter D2 beta-arrestin, luminescence, 90 min; 100% = 57 uM dopamine signal; activation, % (no concentration beside the values); 0.084% of 360,000 active; AID 624465; in the data active = activation above about 40%; inconclusive = between about 15% and that limit
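DiscoveRx PathHunter D2 beta-arrestin cells (2,100/well) attached overnight, then compound-stimulated 90 min at 37 C in HBSS/10 mM HEPES/0.1% Tween-20 buffer; beta-galactosidase complementation read by luminescence after 1 h at ambient temperature. Dopamine 57 uM final (EC100) as control.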
D2 antag: antagonists of human D2 dopamine receptor; P14416; HEK293 TREx D2 cells, calcium flux, dopamine EC80; inhibition, % at 10 µM; 2% of 340,000 active; AID 485344; in the data active = inhibition above about 30%; inactive = below that, where a call was filed; also: 0% is about no effect
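Read-out: kinetic calcium fluorescence (1 cycle/s) in inducible HEK293 T-REx D2 cells after an EC80 dopamine addition that followed 180 s compound preincubation. Loss of the dopamine response indicates antagonism.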
D2 PAM-2: potentiates the human D2 dopamine receptor allosterically; P14416; DiscoveRx D2 beta-arrestin cells, luminescence, 90 min; 100% = 57 uM dopamine signal; potentiation, % (no concentration beside the values); 0.23% of 360,000 active; in the data active = potentiation above about 50%; inconclusive = mostly about 30% to 49%
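PathHunter D2 cells, attached overnight at 37 deg C, received compound in DMSO plus dopamine at EC20 (50 nM final) for 90 min at 37 deg C. Beta-arrestin recruitment was read as luminescence after 1 h with detection reagent at ambient temperature.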
D3 arrestin ag: activates human D3 dopamine receptor beta-arrestin recruitment | DiscoveRx D3 beta-arrestin cells, luminescence, 90 min | shares compounds with D2 ag-1 | 4% of 2,300 active | Potency, µM (doses to about 76.9 µM), for inactives: at the top dose activation, hits mostly activators;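 also: potency is read from the fitted curve at half-maximal effect; 100% = dopamine control response; nearly all actives have a fitted effect of over 70% in size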
D2 ag-3: D2 receptor agonism, beta-arrestin counterscreen; shares compounds with D2 ag-1; DiscoveRx PathHunter D2 beta-arrestin, luminescence, 90 min; response scale: percent relative to full dopamine signal; Potency, µM (series often up to 76.9 µM), for the others: at the highest dose activation, hits mostly activators; 5.9% of 2,300 active; AID 720507; also: potency is read from the fitted curve at half-maximal effect; % of control where 0% means no effect; nearly all actives have a fitted effect of over 70% in size
* marks the source's active call; other numbers are inactive results; ? = inconclusive; / = no result given. In the library only some 2.4% were active in any assay of this set; here they are far more common. Unless noted, calls follow the shape of the dose curve; as a rule, active = well fitted activation curve with a large enough effect; inconclusive = small, poorly fitted or top-dose-only effect; inactive = flat fitted curve, though single readings scatter.

SMILES	D2 ag-1	D2 PAM-1	D2 ag-2	D2 antag	D2 PAM-2	D3 arrestin ag	D2 ag-3
CC(=O)Nc1ccc(NC(=O)CCc2nc3cccnc3n2Cc2cccs2)cc1	-1	/	/	/	/	/	/
CCn1cc(C(=O)NCCCOC(C)C)c(=O)c2cc(S(=O)(=O)N3CCc4ccccc4C3)ccc21	-1	-6	/	/	/	/	/
c1ccc(-c2cn(-c3ccccc3)c3[n+]2CCS3)cc1	-1	8	-2	4	-9	/	/
COc1ccc(CNC(=O)COCc2cc(-c3cccs3)on2)cc1	-1	2	/	/	/	/	/
O=S(=O)(NCCCN1CCN(c2ccccc2F)CC1)c1cccc2cccnc12	/	/	-4	/	1	17%	14%
COc1ccc(CCNC(=O)c2ccc(Cn3c(SCc4ccccc4)nc4cccnc43)cc2)cc1	0	15	/	/	/	/	/
Cc1ccc(S(=O)(=O)N2CCN(C(=O)COC(=O)/C=C/c3ccc(F)cc3)CC2)c(C)c1	0	5	1	3	-11	/	/
Cc1cnc(C(=O)Nc2ccc(S(=O)(=O)NCC(C)C)cc2)cn1	15	-8	-2	36*	-9	7%	-3%
N/C(Cc1ccc([N+](=O)[O-])cc1)=N\OC(=O)Cc1ccc(Cl)cc1	-1	-9	3	10	26	/	/
CN(C)S(=O)(=O)c1ccc2c(c1)N(CC(=O)N1CCN(c3ccccc3F)CC1)CCS2	2	17	/	/	/	/	/
CC(=O)c1cccc(CN2CCCC(N3CCN(c4ccccc4F)CC3)C2)c1 (stereo not given)	/	-28	12	/	-1	8%	?
COc1ccc(C)cc1NC(=O)c1ccc(CN2CCc3ccccc3C2)cc1	1	-13	-1	26	-14	/	/
COc1ccc(OC)c(N2C(=O)CC(Cc3ccc(Cl)cc3)C2=O)c1 (stereo not given)	1	29	-2	-22	-13	/	/
O=C(NCCCN1CCN(c2cccc(Cl)c2)CC1)c1cccc(N2CCCC2=O)c1	48*	-24	2	13	-42	-4%	7%
CCN(CC)S(=O)(=O)c1cccc(S(=O)(=O)N2CCCCC2)c1	36*	-21	2	-3	7	7%	3%
N#CCC(=O)NCCCc1ccccc1	41*	-5	-4	6	-4	-6%	-5%
CN(CC(=O)NCCc1ccc(S(N)(=O)=O)cc1)CC(=O)Nc1ccc(Cl)c(C(F)(F)F)c1	/	/	2	/	-16	/	/
O=C(NCCCn1ccnc1)C(=O)NCC(c1ccco1)N1CCN(c2ccccc2)CC1 (stereo not given)	63*	-24	54*	16	15	20%	?
CN(C)CC/C=C1/c2ccccc2CS(=O)(=O)c2ccccc21	/	/	3	/	-3	/	/
COc1ccc(N(CCC(=O)O)S(=O)(=O)c2ccc(C)c(C)c2)cc1	0	-6	0	5	-3	/	/
CCCN1CCN(CCNC(=O)Nc2ccc(OC)cc2OC)CC1	0	-1	/	/	/	/	/
Cc1sc2ncn(CC(=O)N3CCN(c4ccccc4F)CC3)c(=O)c2c1S(=O)(=O)N1CCC(C)CC1	-1	7	/	/	/	/	/
COc1cccc(CNC(=O)CN2C(=O)N(c3cccc(Cl)c3)S(=O)(=O)c3ccccc32)c1OC	/	-7	/	/	/	/	/
COc1ccc(S(=O)(=O)c2cnc(SCC(=O)Nc3cc(F)ccc3C)[nH]c2=O)cc1Cl	0	-12	/	/	/	/	/
Cc1ccc(NC(=O)c2nc[nH]c2C(=O)N2CCN(C(=O)OC(C)(C)C)CC2)cc1	-1	-12	-2	15	-7	-7%	-2%
SMILES	D2 ag-1	D2 PAM-1	D2 ag-2	D2 antag	D2 PAM-2	D3 arrestin ag	D2 ag-3
COc1cccc(CN2CCN(C(=O)CC(C)C)CC2)c1	55*	-10	3	-20	12	12%	8%
CCN(Cc1nc(-c2ccc(OC)c(OC)c2)no1)S(=O)(=O)c1ccc(OC)cc1	2	5	/	/	/	/	/
Nc1ccc2nc3c(=O)n(C4CCCCC4)c(=O)[nH]c3nc2c1	/	-7	3	/	17	/	/
O=C(c1ccc2c(c1)OCO2)N1CCCC(c2ccccc2)C1 (stereo not given)	23	-4	2	55*	-7	23%	26%
O=C(NNS(=O)(=O)c1ccccc1[N+](=O)[O-])c1cccc(Cl)c1	51*	-19	-1	-23	9	-4%	1%
CN(CCOc1ccccc1Cl)Cc1ccccc1	25	-28	2	85*	-3	?	-3%
O=S1(=O)CCC(NC(=S)Nc2ccc3ccccc3c2)C1 (stereo not given)	-1	-3	0	9	-8	/	/
O=C(c1ccco1)N1CCN=C1SCc1c(F)cccc1Cl	37*	-10	-2	-8	-28	-15%	-1%
O=C(Nc1ccc(Cl)c(Cl)c1)c1cc(S(=O)(=O)N2CCN(c3cccc(Cl)c3)CC2)ccc1F	1	-9	/	/	/	/	/
CCOC(=O)c1cnn(-c2ccc(OC)cc2)c1C1CCN(C(=O)OC(C)(C)C)CC1	0	5	/	/	/	/	/
Cc1oc(-c2ccccc2F)nc1CN1CCC(C(=O)NCc2cccs2)CC1	52*	-15	1	-6	-2	-4%	8%
CCOC(=O)c1c(C)[nH]c(C)c1S(=O)(=O)N1CCCC(C(=O)Nc2cccc(CC)c2)C1 (stereo not given)	0	-3	/	/	/	/	/
COc1ccc(OC)c(CN2CCN(C(=O)c3cccs3)CC2)c1	82*	-23	49*	71*	?	23%	?
Cc1nn(C(=O)c2ccc(Cl)cc2)c(C)c1S(=O)(=O)N1CCCCCC1	-1	-2	/	/	/	/	/
COc1ccc(C)cc1NC(=O)NC(C)c1ccc2c(c1)OCO2 (stereo not given)	65*	-22	-3	8	-30	-5%	-6%
CC1CN(C(=O)N2CCC(C(=O)NC3CCCCCC3)CC2)c2cc(Cl)ccc2O1 (stereo not given)	1	5	/	/	/	/	/
Cc1cccc(-n2c(SCC(=O)Nc3ccccc3C)nc3c(oc4ccccc43)c2=O)c1	0	-4	/	/	/	/	/
COC(=O)C1CCN(Cc2nnc(-c3ccccc3)o2)CC1	45*	-16	?	66*	0	4µM*	15%
